Assay outcomes deposited in PubChem by several laboratories.
Only some compounds are listed: those with a hit (about 1.6% of all), similar ones and a draw of the others.
VLA-4 inh: inhibition in human VLA-4 binding assay, primary screen, VLA-4 allosteric modulator project, MLPCN library, flow cytometry, VLA-4 expressing cells; Integrin alpha-4 (Homo sapiens), P13612; actives 0.2% (n = 330,000); inhibition, % (about 7 µM as worked out from the volumes in the protocol); ligand binding flow cytometry; in the data active = inhibition above about 50%
PKA-R2B activ: activators of PKA-R2B holoenzyme, primary screen, biochemical, fluorescence polarization, Cy5-IP20, human. actives 0.079% (n = 340,000). activation, % at 11.4 µM. PKA-R2B holoenzyme dissociation; R2B truncated from residue 108, S112A mutant; 0% DMSO only, 100% 113 µM cGMP;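 active = activation above a cutoff set at the mean over all compounds plus 3 SD, cut at about 18% in these data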;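 note: higher means more holoenzyme dissociation and a rise in polarization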
CendR NRP1 mod: modulators of CendR peptide binding to NRP-1, primary screen, biochemical, fluorescence polarization, uHTS; actives 0.85% (n = 360,000); AID 602438, 2012; Neuropilin-1 (Homo sapiens), O14786; inhibition, % at 25 µM; FAM-RPARPAR peptide binding to NRP-1;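 active = inhibition or corrected inhibition above about 18%, plus a signal ratio from 0.5 to 1.5, limit read from the data, passing the limit was not always enough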
Target sequence (O14786 whole entry, looked up): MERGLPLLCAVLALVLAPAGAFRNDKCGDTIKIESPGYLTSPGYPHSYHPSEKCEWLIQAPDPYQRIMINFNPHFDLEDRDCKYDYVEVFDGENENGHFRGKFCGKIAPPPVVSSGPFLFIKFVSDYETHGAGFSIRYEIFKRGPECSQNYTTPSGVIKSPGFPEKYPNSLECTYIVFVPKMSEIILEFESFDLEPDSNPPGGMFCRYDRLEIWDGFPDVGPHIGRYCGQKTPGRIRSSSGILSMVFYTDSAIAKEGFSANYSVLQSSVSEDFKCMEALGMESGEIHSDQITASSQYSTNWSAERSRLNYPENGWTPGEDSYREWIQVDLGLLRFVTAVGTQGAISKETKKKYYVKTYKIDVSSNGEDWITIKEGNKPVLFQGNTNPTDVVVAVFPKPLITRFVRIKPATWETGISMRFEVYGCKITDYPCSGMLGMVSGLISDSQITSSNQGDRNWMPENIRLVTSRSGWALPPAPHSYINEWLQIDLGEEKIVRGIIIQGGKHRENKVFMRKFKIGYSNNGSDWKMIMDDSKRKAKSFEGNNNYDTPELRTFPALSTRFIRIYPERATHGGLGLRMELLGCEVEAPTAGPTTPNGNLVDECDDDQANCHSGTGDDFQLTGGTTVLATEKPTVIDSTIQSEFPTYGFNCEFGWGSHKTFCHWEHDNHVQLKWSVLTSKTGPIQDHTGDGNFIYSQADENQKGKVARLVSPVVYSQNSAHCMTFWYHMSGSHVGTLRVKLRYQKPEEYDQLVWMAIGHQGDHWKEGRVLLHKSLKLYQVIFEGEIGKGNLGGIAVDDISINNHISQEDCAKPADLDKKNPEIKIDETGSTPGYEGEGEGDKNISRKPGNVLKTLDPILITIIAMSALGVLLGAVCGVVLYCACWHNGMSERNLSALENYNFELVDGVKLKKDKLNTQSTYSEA
PKA-R1A activ: activators of PKA-R1A holoenzyme, primary screen, biochemical, fluorescence polarization, Cy5-IP20, bovine R1A, mouse PKAc | AID 504707, 2011 | actives 0.083% (n = 340,000) | PKA-R1A dissociation; scaled: DMSO 0%, 113 µM cGMP 100% | activation, % at 11.4 µM;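 active = percent activation above the mean of all tested compounds plus 3 SD, cut at about 19% in these data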;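 note: higher means more PKAc released from R1A so a rise in polarization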
ATG4B inhibitor: ATG4B protease inhibitors, primary screen, biochemical, fluorescence, uHTS. Cysteine protease ATG4B (Homo sapiens), Q9Y4P1. ATG4B cleavage of LC3-PLA2, NBD-HPC fluorescence, 1 h. inhibition, % at 8.33 µM. actives 0.51% (n = 340,000)
VLA-4 mod pick: retest of VLA-4 allosteric modulators, confirmation, cell-based, cherry-picked plates, U937, HUTS-21 LIBS antibody; shares compounds with VLA-4 inh; U937 cells, HUTS-21 LIBS mAb binding, flow cytometry; LDV ligand present at threefold Kd; inhibition, % at 6.7 µM; actives 2% (n = 1,300); AID 2813, 2010;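 note: 0% = ligand without compound and 100% = no ligand background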
Starred values were filed as active, the others as inactive; x = not tested or not shown; ! = a repeat was not active. Cut-off read from the data, not from the text of the source, unless noted: active = inhibition above about 40%; inactive = the rest.

SMILES | VLA-4 inh | PKA-R2B activ | CendR NRP1 mod | PKA-R1A activ | ATG4B inhibitor | VLA-4 mod pick
CC(C1CC2CCC1C2)n1c(COc2ccccc2F)nnc1SCC(N)=O (stereo not drawn) | -2 | -9 | -2 | -1 | 24 | x
CC(C)(C)n1nnnc1C(CCc1ccccc1)N1CCN(C/C=C/c2ccccc2)CC1 (stereo not drawn) | x | x | 7 | x | x | x
CSc1cccc(CN2CCC(n3nccc3NC(=O)C3CC3)CC2)c1 | -26 | -1 | -3 | 4 | -10 | x
CCOC(=O)N1CCC(N2Cc3cccc(C(=O)NCc4ccc(C)cc4)c3C2=O)CC1 | 50* | -1 | -12 | 1 | -2 | 14
O=C(O)C1Nc2c(Cl)cc(Cl)c(Cl)c2C2C=CCC12 (stereo not drawn) | -3 | 4 | -24 | 1 | 25 | x
Cc1ccc2c(c1)N(CC(=O)NCCCc1ccccc1)C(=O)c1cccnc1O2 | -13 | 0 | 7 | 0 | -3 | x
COC(=O)c1ccc(CSc2ccc3nnc(-c4ccccn4)n3n2)o1 | 54* | 14 | 7 | 6 | -10 | 3
CN(Cc1ccccc1)C(c1ccnc2ccccc12)c1nnnn1-c1ccc2c(c1)OCCO2 (stereo not drawn) | x | x | 12 | x | x | x
O=C(CCSCc1ccc(Cl)cc1)NCCc1ccccc1 | 2 | -8 | -1 | -15 | 5 | x
COc1ccccc1NC(=O)c1ccc2nc(C)c(C)nc2c1 | -5 | -9 | -7 | -10 | -10 | x
NC(=O)c1c(NC(=O)c2ccccc2F)sc2c1CCC2 | x | 1 | 2 | 1 | x | x
CCCCCCCCCCCCCCCC(=O)Nc1ccn(C2OC(CO)C(O)C2O)c(=O)n1 (stereo not drawn) | x | 1 | 0 | 9 | -1 | x
O=C1c2cccc(-c3ccc(C(F)(F)F)cc3)c2C2CC=CCN12 (stereo not drawn) | x | x | 3 | x | x | x
CC1=CC(c2ccccc2)=Nc2ccc(C)cc2N1 | 66* | -3 | -14 | 7 | -3 | 0
CN(Cc1cnc2nc(N)nc(N)c2n1)c1ccc(C(=O)N[C@@H](CCC(=O)O)C(=O)O)cc1 | 55*! | 1 | -65 | -3 | -4 | -2
CCN1C(=O)Cc2cc(S(=O)(=O)NCCc3ccccc3)ccc21 | 3 | -10 | 7 | -2 | -15 | 5
O=C1NC(c2ccccc2)CCO1 (stereo not drawn) | -5 | -5 | -7 | -4 | 3 | x
CN(C(=O)COC(=O)Cn1cnc2ccccc21)C1CCCCC1 | 15 | 1 | -2 | 7 | -4 | x
Cc1ccc(S(=O)(=O)N(C)c2ccc(OCC(=O)Nc3cc(C(=O)O)ccc3Cl)cc2)cc1 | x | x | x | x | 14 | x
COc1ccccc1N1CCN(Cc2nc(-c3ccc(F)cc3)oc2C)CC1 | 52* | -5 | -4 | -5 | -2 | -7
CCCCSc1nc2c(c(C(F)(F)F)c1C#N)CCC2 | 64* | 2 | -3 | 2 | -3 | 3
CCN(CC)c1ccc(CNc2ccc3c(c2)ncn3C(C)(C)C)cc1 | 54* | -1 | -4 | 2 | 5 | 8
CCOC(=O)C1(S(=O)(=O)c2ccc(Cl)cc2)CCN(Cc2ccc(C)cc2)CC1 | 9 | -3 | -6 | -6 | -12 | 6
COc1ccc(OC)c(-c2cc(C(=O)N3CCN(c4ncccn4)CC3)c3ccccc3n2)c1 | 95* | -1 | 4 | 5 | -4 | -1
Cc1ccc(OC(C)C(=O)Nc2ccccc2C(=O)N2CCOCC2)cc1 (stereo not drawn) | 1 | 0 | 2 | -9 | -2 | x
